TCR act: Activators of T cell receptors: qHTS campaign | primary human leukocytes, anti-CD3, IL-2 HTRF, 48 h | Potency, µM (titrated, usually from 9.22 µM), most hits filed as activators | 330,000 tested, under 10 active | AID 504894, 2011
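IL-2 produced over 48 hr by a-CD3 bead-stimulated primary human leukocytes exposed to compounds was detected with a homogeneous time-resolved FRET immunoassay, 665nm acceptor signal after 320nm excitation.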
BRCA1 expr act: qHTS Assay to Identify Small Molecule Activators of BRCA1 Expression; MCF7-BRCA1-FFLuc reporter, luminescence, 48 h; response scale: scaled: vehicle 0%, 10 µM genistein 100%; Potency, µM (series often up to 46.1 µM), hits mostly activators; 380,000 tested, 1.1% active; further: nearly all actives have a fitted effect of over 80% in size
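Cells: MCF7-BRCA1-FFLuc, 2000/well. Exposure: 48 h, 37 °C, 5% CO2. Read: luminescence, 15 min post-substrate. Controls: genistein 10 microM (maximal activation), DMSO (neutral).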
p53 reactivation: qHTS assay for re-activators of p53 using a Luc reporter. H1299 p53-A138V BP100-luciferase reporter, luminescence, 24 h. Potency, µM (highest dose often 92.2 µM), actives largely listed as activators. 320,000 tested, 0.063% active. AID 504706, 2011; further: nearly all actives have a fitted effect of over 45% in size
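p53-null H1299 cells stably carrying temperature-sensitive p53-A138V and a BP100-luciferase reporter were pinned with compounds (4-point, 1:5 series) and held 24 hrs at 37 deg C. Luminescence was read 10 min after detection reagent.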
TSHR antag: Antagonists of the Thyroid Stimulating Hormone Receptor: HTS campaign | TSHR-expressing cells, TSH-stimulated cAMP HTRF, 2 h; active compounds read low | AID 504810, 2011 | Thyrotropin receptor (Homo sapiens), P16473 | 330,000 tested, 0.2% active | activity change, negative = inhibition, % at 11.5 µM;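 active means activity change below a set negative limit, meaning inhibition stronger than a set level, cut at about -70% in these data; inconclusive means activity change between two set negative limits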
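TSHR-expressing cells, 200/well, pre-treated with compound, then stimulated with EC80 TSH (4nM final) for 2 hours at 37 deg C. cAMP measured by competitive HTRF: anti-cAMP cryptate antibody in lysis buffer plus cAMP-d2, read after 30 minutes at room temperature.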
N370S GC: qHTS Assay for Inhibitors and Activators of N370S glucocerebrosidase as a Potential Chaperone Treatment of Gaucher Disease; Potency, µM (titrated, usually from 59.4 µM), usual class: inhibitors; Lysosomal acid glucosylceramidase (Homo sapiens), P04062; 330,000 tested, 0.092% active; AID 2101, 2009; N370S GC spleen homogenate, 4MU-glucoside fluorescence
GLS inh: qHTS for Inhibitors of Glutaminase (GLS); Glutaminase kidney isoform, mitochondrial (Homo sapiens), O94925; GLS enzymatic activity, qHTS titration; Potency, µM (top dose mostly 45.5 µM), hits mostly inhibitors; 410,000 tested, 0.21% active; AID 624170, 2012
Target sequence (O94925 whole entry, looked up, canonical isoform): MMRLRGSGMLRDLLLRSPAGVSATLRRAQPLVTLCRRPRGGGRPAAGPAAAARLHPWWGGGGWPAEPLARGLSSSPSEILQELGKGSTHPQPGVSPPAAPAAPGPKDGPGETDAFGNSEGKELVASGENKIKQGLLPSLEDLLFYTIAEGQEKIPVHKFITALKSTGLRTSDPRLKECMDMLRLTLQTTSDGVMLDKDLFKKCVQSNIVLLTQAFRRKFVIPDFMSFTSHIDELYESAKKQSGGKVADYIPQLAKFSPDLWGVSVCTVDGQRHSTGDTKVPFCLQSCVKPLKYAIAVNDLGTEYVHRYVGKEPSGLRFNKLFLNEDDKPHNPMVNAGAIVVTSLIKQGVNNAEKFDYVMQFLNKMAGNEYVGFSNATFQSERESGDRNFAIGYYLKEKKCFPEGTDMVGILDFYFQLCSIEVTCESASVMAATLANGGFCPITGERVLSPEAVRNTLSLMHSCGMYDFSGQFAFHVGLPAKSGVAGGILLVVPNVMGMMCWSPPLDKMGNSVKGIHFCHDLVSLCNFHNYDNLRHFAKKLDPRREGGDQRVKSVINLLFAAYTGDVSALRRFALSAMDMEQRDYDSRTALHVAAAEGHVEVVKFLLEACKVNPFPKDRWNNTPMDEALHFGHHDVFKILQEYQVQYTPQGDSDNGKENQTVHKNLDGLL
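hKGA in 45 mM KH2PO4 (pH 8.2), 0.02% Tween-20 with compound, then 1mM L-Glutamine (stock as added) plus glutamate oxidase/HRP/Amplex red coupling mix. Fluorescence read initially and after 30 min at RT; signal change reflects glutamate formation.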
Numbers stand for hits; - = inactive; ? = inconclusive; . = not tested or not shown. Shown are actives, neighbours in structure and some others; about 1.4% of the full set was active somewhere. Unless noted, the call rests on the fitted dose curve; in most records, active means well fitted curve in the direction sought with a large enough effect; inconclusive means small, poorly fitted or top-dose-only effect, or another doubt; inactive means no such curve, though single readings can be large; an effect the other way counts as inactive or inconclusive.

SMILES	TCR act	BRCA1 expr act	p53 reactivation	TSHR antag	N370S GC	GLS inh
CCOC(=O)c1sc(NC(=O)C(C)(C)C)cc1C	-	3.16µM	?	-	-	-
CCCc1cc(=O)n2[nH]c(-c3ccc(C)cc3)cc2n1	-	1.4µM	?	-	-	-
COc1ccc(CNc2ccnc(-c3ccccc3Cl)n2)c(OC)c1	.	.	.	.	4.5µM	.
CCn1nc(-c2ccc(C)cc2)nc2c(=O)n(C)c(=O)nc1-2	.	-	.	.	.	.
Cc1cccc(OC(=O)CSc2nnc(-c3ccc4c(c3)OCO4)o2)c1C	.	.	.	.	.	-
Cc1nonc1CN(C)C(=O)c1cc(COc2ccc(F)cc2Cl)on1	-	-	-	-	-	-
CN(Cc1ccco1)S(=O)(=O)c1csc(C(N)=O)c1	-	-	-	-138.9	-	-
O=C1CC2C(CC(OC(=O)c3ccc(-c4ccccc4)cc3)C2CO)O1 (stereo not drawn)	-	?	-	-	-	-
CCOc1ccc(/C=C\C(C)=N\O)cc1	.	2.82µM	?	-	-	-
N[C@@H](C(=O)N[C@@H]1C(=O)N2C(C(=O)O)=C(CSc3cn[nH]n3)CS[C@H]12)c1ccc(O)cc1	.	.	.	.	.	6.3µM
O=C(NCCc1ccccc1)c1cccc(NC(=O)C2CCCC2)c1	-	10µM	.	.	.	-
COc1ccccc1C(=O)NCCC(=O)NC1CCC(C)CC1 (stereo not drawn)	.	8.91µM	?	-	.	-
Cc1cc2oc(=O)cc(COC(=O)c3n[nH]c4ccccc34)c2cc1C	-	-	-	-	-	-
CCCc1cc(=O)n2[nH]c(-c3ccccc3)cc2n1	-	-	?	-	-	-
CC1CCCN(c2nc3ccsc3c(=O)s2)C1 (stereo not drawn)	-	12.6µM	?	-	?	-
COc1ccc(N=c2ssnc2Cl)cc1	-	-	-	-	-	-
O=C(Nc1nc2ccc(F)cc2s1)C1CCN(S(=O)(=O)c2cc([N+](=O)[O-])ccc2Cl)CC1	-	-	?	-92	-	-
O=C(N/N=C/c1ccc(F)cc1)c1cc(-c2ccco2)nc2ccccc12	-	-	-	-	-	10µM
CCCCOc1ccc(CSC(=N)N)cc1Cl	-	-	-	-	-	20µM
Cc1ccc(OCc2cc(C(=O)N3CCN(C)C[C@@H]3c3ccccc3)no2)cc1C	-	?	-	-	?	-
CC(CCC(C)[n+]1cccc(C#N)c1)[n+]1cccc(C#N)c1 (stereo not drawn)	.	-	.	.	.	.
O=C(Nc1ccc(F)c(Cl)c1)N1CCCC1	-	-	-	-	-	-
NC(=O)c1cc[n+](CC2=C(C(=O)O)N3C(=O)C(NC(=O)C(c4ccccc4)S(=O)(=O)[O-])C3SC2)cc1 (stereo not drawn)	.	.	.	.	-	.
COc1cc(-c2nnn(CC(=O)Nc3ccc(OC(F)(F)F)cc3)n2)cc(OC)c1OC	.	.	.	.	.	-
CCSc1nc(-c2ccc(Cl)cc2)nc2c1Cc1c(CO)cnc(C)c1O2	.	.	.	.	.	-
SMILES	TCR act	BRCA1 expr act	p53 reactivation	TSHR antag	N370S GC	GLS inh
Cc1ccc(CNCc2cn[nH]c2-c2ccc(C)cc2)cc1	.	-	.	.	.	.
CC(c1ccccn1)N(C)C(=O)c1ccc2nc(Cc3ccccc3F)oc2c1 (stereo not drawn)	-	11µM	?	-	-	-
C=C1C[C@@H]2[C@H]3CCC4=CC(=O)C=C[C@]4(C)[C@@]3(F)[C@@H](O)C[C@]2(C)[C@]1(O)C(=O)COC(C)=O	.	.	.	.	.	-
CC(=O)c1c(O)cccc1O	.	.	.	.	-	.
CCCC(=O)O[C@]1(C(=O)COC(C)=O)CC[C@H]2C3C[C@H](F)C4=CC(=O)C=CC4(C)[C@@]3(F)[C@@H](O)CC21C (stereo partly drawn)	.	.	.	.	.	-
O=C(Nc1cccnc1)c1ccc(CSc2ccccc2)cc1	-	-	-	-	-	-
O=C(Nc1ccccc1)N1CC=C(c2ccccc2)CC1	.	.	?	-	-	.
COc1ccc(-c2coc3cc(OC(C)=O)cc(OC(C)=O)c3c2=O)cc1	.	.	.	.	-	.
O=C(O)CNC(=O)c1ccc(CO)o1	.	.	.	.	-	.
CCOc1ccc(NC(=O)c2ccco2)cc1	.	-	-	-	-	-
O=[N+]([O-])c1cc(Cl)ccc1-c1nc(-c2ccncc2)no1	-	-	-	-	-	-
O=C(Cn1nnc(-c2ccccc2F)n1)Nc1ccc2c(c1)OCCO2	-	8.9µM	?	-	-	-
CCOc1cc(/C=N/NC(=O)c2ccc(=O)n(C)c2)ccc1O	-	-	-	-	-	7.94µM
COCCN(C(=O)COC(=O)c1cc2c(s1)CCC2)c1c(N)n(Cc2ccccc2)c(=O)[nH]c1=O	-	-	-	-	-	10µM
O=C(C1CC(c2ccccc2O)=NO1)N1CCCCC1 (stereo not drawn)	-	10µM	?	-	-	-
CCCCC(=O)Nc1ccccc1C(=O)OCC(=O)c1ccc2c(c1)OCCO2	-	-	45µM	-	-	-
CCC(=O)c1ccc(OCc2ccccc2)c(OC)c1	-	6.31µM	?	-	-	-
Cc1cccc(-c2noc(CN(C)C(=O)c3ccco3)n2)c1	-	-	-	-99.9	-	-
COc1cc2c(cc1OC)CN(c1ccc(-c3ccccc3OC)nn1)CC2	-	-	-	-	-	-
O=C(Nc1nnc(C2CCCCC2)s1)c1ccc(Br)s1	-	5.01µM	-	-	-	-
Cc1ccccc1/C=C1\CCCc2ccccc2C1=O	-	7.1µM	?	-	-	-
C(=C\c1c[nH]c2ccccc12)/c1ccc2ccccc2n1	.	-	.	.	.	.
O=C(N/N=C/c1cc([N+](=O)[O-])ccc1O)NC12CC3CC(CC(C3)C1)C2	-	-	?	-	-	10µM
Cn1c(=NC(=O)CS(=O)(=O)c2ccccc2)sc2cc(F)ccc21	.	5µM	.	.	.	-
Clc1cccc(CSc2ccc(-c3ccco3)nn2)c1	.	-	-	-	-	-

Screening results as filed in PubChem BioAssay.
